HttQ103 aggreg = mutant huntingtin aggregation inhibition; PC12 HttQ103-GFP aggregates, Acumen cytometry, 40 h; Potency, µM (highest dose often 46.1 µM), for the others: at the highest dose activity change, negative = inhibition, usual class: inhibitors; 1.1% of 220,000 active; AID 1688; also: % is scaled to controls: 0 for no effect and ±100 for the full control effect; nearly all actives have a fitted effect of over 60% in size
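Using laser scanning cytometry, GFP-positive aggregates were counted after lysis of PC12 cells induced with 100 nM tebufenozide to express HTT exon 1 Q103–GFP. Compounds were tested in titration.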
KDM4E inh = JMJD2E (human) inhibition; B2RXH2; JMJD2E catalytic domain, FDH-coupled NADH fluorescence (FDH is formaldehyde dehydrogenase); Potency, µM (highest dose often 57.1 µM), without a hit: at the highest dose activity change, negative = inhibition, most hits filed as inhibitors; 1.6% of 230,000 active; AID 2147; active = well fitted inhibition curve with a large enough effect, not every such curve was filed as active; inconclusive = small, poorly fitted or top-dose-only effect, or another doubt; inactive = no such curve, though single readings can be large or run the other way;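 also: 0% = wells with enzyme and -100% = buffer wells without enzyme; nearly all actives have a fitted effect of over 50% in size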
L3MBTL1 inh = inhibitors of human L3MBTL1; AlphaScreen L3MBTL1–H3K9me1 peptide binding; Potency, µM (titrated, usually from 57.1 µM), for the others: at the top dose activity, negative = inhibition, most hits filed as inhibitors; 0.66% of 230,000 active; AID 485360; also: % is scaled to controls: 0 for no effect and ±100 for the full control effect; nearly all actives have a fitted effect of over 60% in size
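First, the protein-peptide complex forms for 30 min at room temperature (L3MBTL1 50 nM, biotinylated H3K9me1 peptide 75 nM). Next, compounds are pin-transferred and incubated 30 min. Finally, AlphaScreen beads are added and read after 30 min.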
HTT ATP protect = cytoprotection in Huntington HTT-Q103 PC12 cell model. Potency, µM (titrated, usually from 56.4 µM), without a hit: cytoprotection (ATP increase), usual class: activators. 0.14% of 230,000 active. AID 1471. PC12 HTT-Q103 induced, cytoprotection, ATP luminescence, 40 h; also: % of control where 0% means no effect; nearly all actives have a fitted effect of over 45% in size
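Compounds were screened for protection of PC12 cells against cell death after tebufenozide induction (100 nM final) of mutant Huntingtin exon 1 (Q103) fused to GFP.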
Numbers without * were called inactive; ? = inconclusive; . = no result shown; [ ] = another dose, or the depositor's remark. Only some compounds are listed: those with a hit (about 1.8% of all), similar ones and a draw of the others. Unless noted, calls follow the shape of the dose curve; as a rule, active = well fitted curve in the direction sought with a large enough effect; inconclusive = small, poorly fitted or top-dose-only effect, or another doubt; inactive = no such curve, though single readings can be large; an effect the other way counts as inactive or inconclusive. Potency is read from the fitted curve at half-maximal effect.

SMILES	HttQ103 aggreg	KDM4E inh	L3MBTL1 inh	HTT ATP protect
COc1ccc(O[C@H]2C=C[C@@H](c3ccccc3)O[C@H]2CO/N=C\C[C@@H]2C=C[C@H](OC(C)=O)[C@H](COC(C)=O)O2)cc1	.	.	.	-10.6%[10 µM]
CCCCCCC1Cc2cc(OC)c(OC)cc2C(C(C(=O)OCC)C(=O)OCC)O1 (stereo not drawn)	.	.	.	-14.9%[10 µM]
CN1/C(=C\C(=O)c2cncc(Br)c2)C(C)(C)c2ccccc21	15.8µM*	0.3%	83.0%	6.8%[10 µM]
CCCCC1=CC2=C(OC(C)=O)C(=O)C(C)(OC(=O)CCC(=O)OC)C(=O)C2=CO1 (stereo not drawn)	.	10.0%	.	?
O=C(NCC1CCCO1)C(=O)N/N=C/c1cc(Cl)ccc1O (stereo not drawn)	-16.5%[9.22 µM]	12.6µM*	?	8.5%[10 µM]
O=C(NC1CCCCC1)C(c1cccnc1)N(C(=O)CCl)c1ccc(F)cc1 (stereo not drawn)	6.31µM*	1.1%	6.3%	-71.1%[10 µM]
O=C(Nc1cccnc1)Nc1ccccc1Cl	.	3.4%	.	0.794µM*
O=C(O)CCCC(=O)N1N=C(c2c(-c3ccccc3)c3cc(Cl)ccc3[nH]c2=O)CC1c1cccs1 (stereo not drawn)	19.3%	?	-2.7%	-32.9%[10 µM]
COc1ccc(S(=O)(=O)Nc2ccccc2C(F)(F)F)cc1	-5.9%	3.5%	.	5.2%
CCOc1cc(N2CCOCC2)c(OCC)cc1NC(=O)C1CCCC1	7.0%	-3.6%	.	-18.2%
COc1ccc(CCNCC(=O)N2C(C)CCCC2C)cc1OC (stereo not drawn)	6.6%	31.6µM*	3.4%	-17.9%
COC(=O)c1cc(OC)c(OC)cc1NC(=O)Nc1ccc(OC)cc1OC	14.0%	-22.8%	3.0%	-7.7%
CN1C(=O)/C(=C\C=C2/CCCN2C)N(C)C1=S	-4.2%	-27.6%	.	10.7%
CC#CCN1c2ccccc2[C@]23C[C@@H](C(=O)OC)N(S(=O)(=O)c4ccc(OC)cc4)C2=NC(C(=O)OC)=C(C(=O)OC)[C@H]13	.	1.6%[11.4 µM]	.	?
CC(C)Oc1ccccc1/C=N/Nc1ccccc1[N+](=O)[O-]	3.3%	3.2%	11.2µM*	2.2%[10 µM]
CC1(CC(=O)N/N=C/c2cc([N+](=O)[O-])c(O)cc2O)OCCO1	-14.8%	15.8µM*	?	.
CCc1c(C)nc2ncnn2c1Nc1ccc(C(C)=O)cc1	6.5%	-2.0%	.	2.8%
O=C(N/N=C/c1ccc(F)cc1)c1c(O)c2ccccc2[nH]c1=O	3.55µM*	-7.2%	4.9%	-50.6%[10 µM]
CCOC(=O)CCN1C(=O)[C@H]2[C@H]3[C@H](O)[C@H](O)C/C(=N/NC(=O)OCC)[C@@H]3CC[C@@H]2C1=O	.	.	.	-41.0%[10 µM]
COCCN(Cc1cc2cc3c(cc2nc1Cl)OCO3)C(=O)c1ccc(C)cc1	1.1%[9.22 µM]	-1.1%	28.2µM*	-75.9%[10 µM]
COC(=O)NC(/C(C(=O)OC)=C(\C)NCc1ccccc1)c1ccco1 (stereo not drawn)	.	.	.	-10.9%[10 µM]
O=C1c2cccc(O)c2C(=O)c2c(O[C@@H]3O[C@H](CO)[C@@H](O)[C@H](O)[C@@H]3O)cccc21	.	.	.	-28.4%[10 µM]
CCCCCCCCCCCCC/C=C/[C@@H](O)[C@H](CO)NC(=O)CCCCCCC	.	-24.0%	.	7.5%
O=C(N/N=C/c1ccccc1Cl)c1ccncc1	.	.	8.8%	.
COc1cc2cccc(OC)c(=O)c2c(OC)c1OC	9.9%	-23.9%	-4.6%	-0.8%
SMILES	HttQ103 aggreg	KDM4E inh	L3MBTL1 inh	HTT ATP protect
CC(C)n1c(NCCc2ccccc2)nc2c1c(=O)n(C)c(=O)n2C	11.2µM*	-1.4%	-15.4%	29.3%[10 µM]
CSc1ncnc2nc[nH]c12	.	.	.	-21.1%
CCNC(=S)Nc1scc(-c2ccccc2)c1C(=O)OCC	14.1µM*	-15.7%	1.7%	.
Cc1[nH]c2ccccc2c1SCCNC(=O)c1ccc(Br)o1	25.1µM*	-1.4%	-16.5%	-19.8%[10 µM]
COc1ccc(C(=O)c2ccc(N3CCN(C(=O)c4ccc(F)cc4)CC3)c(F)c2)cc1Br	12.6µM*	-9.6%	.	-48.6%
COc1ccc(N2CCn3c2nc2c3c(=O)n(CCc3ccccc3)c(=O)n2C)c(OC)c1	10.8%	2.0%	-4.9%	-9.2%
[O-][n+]1onc2c1CCc1c-2nn(-c2ccccc2Cl)[n+]1[O-]	11.2µM*	3.6%	43.2%	-62.4%
CCCCNC(=O)c1ccc2nc(-c3ccco3)c(-c3ccco3)nc2c1	-10.7%	?	31.6µM*	-7.9%[10 µM]
CCCOc1ccc(CSc2nc3ccccc3[nH]2)cc1	7.94µM*	-2.6%	18.8%	-87.1%
Clc1nssc1=Nc1ccccc1	-3.1%	10µM*	.	-16.4%
CC(C)[C@@H]1OC(=O)C=CC=CC=CC=CC=CC[C@@H](O)[C@H](C)[C@@H](O)C[C@H](O)C[C@H](O)C[C@H](O)C[C@H](O)C[C@H](O)C[C@H](O)C=C[C@@H]1C	.	.	.	-4.5%[10 µM]
O=C(Nc1nnc(C2CC2)o1)c1ccc(S(=O)(=O)N2CCCc3ccccc32)cc1	11.2µM*	?	-2.1%	-16.7%

Assay outcomes (PubChem)
